697 NFkB inh = inhibitors of PMA/ionomycin-induced NF-kB reporter, 697 cells, primary screen, B-cell NF-kB inhibitor project, cell-based, luminescence, uHTS; 697 B-cell NF-kB luciferase reporter, 16 h; hit rate 0.33% among 330,000; AID 435022, 2010; inhibition, % at 4 µM; in the data active = inhibition above about 35%
Jurkat NFkB inh = inhibitors of induced NF-kB luciferase reporter, primary screen, TCR NF-kB activation inhibitor project, cell-based, luminescence, uHTS; hit rate 0.53% among 330,000; Jurkat, PMA/ionomycin-induced NF-kB luciferase reporter; inhibition, % at 4 µM; AID 435003, 2010; in the data active = inhibition above about 50%
Gli-Sufu block = Gli-Sufu pathway antagonists, primary screen, luciferase luminescence, Sufu-KO-LIGHT cells, uHTS; Sufu-KO-LIGHT fibroblasts, Gli luciferase reporter luminescence; inhibition, % at 5 µM; hit rate 0.74% among 340,000; AID 588413, 2011;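 active = inhibition above about 55%, limit read from the data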;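 note: 0% = DMSO-treated cells and 100% = wells with medium but no cells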
Beta apoptosis = inhibitors of cytokine-induced beta cell apoptosis, primary screen, luminescence; INS-1E cytokine-induced death, ATP luminescence, 48 h; percent of positive-control rescue, neutral wells zero; protection from apoptosis, % (test concentration not listed); hit rate 0.8% among 300,000;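 active = Every replicate reaches about 75%, or at least half do and their mean reaches it too, limit read from the data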;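 note: 0% = cytokine-treated negative control wells and 100% = positive control rescue; higher means more ATP so stronger rescue from cytokine killing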
Mdm2 MdmX PPI = inhibitors of human Mdm2-MdmX association, primary screen, cell-based, luminescence, split luciferase, SaOS-2, uHTS | SaOS-2 split-luciferase Mdm2/MdmX complementation | AID 485346, 2010 | hit rate 3% among 330,000 | Protein Mdm4 (Homo sapiens) + E3 ubiquitin-protein ligase Mdm2 (Homo sapiens), … | inhibition, % at 8 µM;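 active = inhibition of at least 50% at 8 µM in the primary screen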
Target sequence (O15151 whole entry, looked up): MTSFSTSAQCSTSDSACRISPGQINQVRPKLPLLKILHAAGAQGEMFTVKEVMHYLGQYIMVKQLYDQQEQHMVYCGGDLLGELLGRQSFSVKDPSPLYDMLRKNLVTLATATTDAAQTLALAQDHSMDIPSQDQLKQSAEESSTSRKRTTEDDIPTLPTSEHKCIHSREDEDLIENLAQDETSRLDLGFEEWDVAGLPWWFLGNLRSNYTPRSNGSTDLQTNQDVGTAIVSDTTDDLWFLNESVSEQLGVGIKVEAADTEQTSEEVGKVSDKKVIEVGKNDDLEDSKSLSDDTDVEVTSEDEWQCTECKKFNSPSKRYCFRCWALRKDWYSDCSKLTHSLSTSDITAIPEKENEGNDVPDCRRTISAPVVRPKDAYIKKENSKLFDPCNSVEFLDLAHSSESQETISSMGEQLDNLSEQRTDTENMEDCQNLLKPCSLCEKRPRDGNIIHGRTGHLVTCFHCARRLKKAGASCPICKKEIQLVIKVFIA
Target sequence (Q00987 whole entry, looked up): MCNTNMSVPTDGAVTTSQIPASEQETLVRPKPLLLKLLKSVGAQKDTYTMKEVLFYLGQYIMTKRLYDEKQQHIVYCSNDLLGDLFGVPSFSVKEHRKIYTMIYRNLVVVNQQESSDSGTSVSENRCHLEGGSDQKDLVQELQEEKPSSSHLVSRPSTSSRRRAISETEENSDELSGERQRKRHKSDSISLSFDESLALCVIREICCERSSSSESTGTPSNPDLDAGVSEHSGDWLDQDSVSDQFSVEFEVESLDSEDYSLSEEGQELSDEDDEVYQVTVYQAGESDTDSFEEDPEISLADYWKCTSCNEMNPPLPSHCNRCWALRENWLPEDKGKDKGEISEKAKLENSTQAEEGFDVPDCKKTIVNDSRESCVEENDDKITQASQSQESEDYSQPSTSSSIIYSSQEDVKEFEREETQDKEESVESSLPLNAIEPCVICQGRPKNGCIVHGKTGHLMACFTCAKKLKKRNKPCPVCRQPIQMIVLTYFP
Mdm2 MdmX conf = Mdm2-MdmX complex disruptors, retested hits, confirmation, luminescence, single concentration; shares compounds with Mdm2 MdmX PPI; Mdm2-MdmX binding, luminescent assay; inhibition, % at 8 µM; hit rate 55% among 10,000; in the data active = inhibition above about 40%
FLuc counter = full-length luciferase signal inhibition, confirmation, counter-screen for Mdm2/MdmX interaction inhibitor project, cell-based, single concentration, SaOS-2; shares compounds with Mdm2 MdmX PPI; SaOS-2 full-length luciferase counterscreen, luminescence; inhibition, % at 8 µM; hit rate 77% among 6,200; AID 504607, 2011;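 active = mean inhibition at 8 µM reaching about 37%, which flags the compound as non-specific, limit read from the data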;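 note: p53-null SaOS-2 cells with luciferase driven by a doxycycline-inducible promoter; compound on cells about two nights before reading with doxycycline added after day one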
The depositor's hits bear a star; x = no result shown. Compounds with a hit are over-represented: about 4% of the library has one in this group of screens.

SMILES	697 NFkB inh	Jurkat NFkB inh	Gli-Sufu block	Beta apoptosis	Mdm2 MdmX PPI	Mdm2 MdmX conf	FLuc counter
CCOc1ccc(N(CC(=O)NC2CCCCC2)C(=O)CCC(=O)Nc2cc(C)ccn2)cc1	2	-3	-8	0	14	x	x
CCN(Cc1ccc(OC)c(F)c1)C(=O)C1CCCO1 (centres undefined)	9	-17	19	-9	-5	x	x
C=CCNC(=O)c1ccc(-c2nc(-c3ccc(Cl)c(Cl)c3)cs2)cc1	-146	7	-6	-15	52*	25	x
Cc1nc2ccc(NC(=O)c3cnc(Cl)c(Cl)c3)cc2s1	0	-1	-8	-4	4	x	x
C[C@@H]1[C@@H](Sc2ccccc2)CC(=O)O[C@@H]1c1ccc(-c2ccccc2)cc1	10	22	6	x	97*	63*	51*
c1ccc(CC2CCN(c3nnnn3-c3ccccc3)CC2)cc1	6	15	1	1	17	x	x
CC(C)(C)OC(=O)CC[C@@H](C(=O)NCCCCCCCCCCC(=O)N1CCN(C(=O)OC(C)(C)C)CC1)n1cc(CCCCCNC(=O)OC(C)(C)C)nn1	-28	6	4	12	-11	x	x
Cc1cc(O)c(NC(=S)NC(=O)c2ccc(-c3ccc(Cl)cc3)o2)cc1C	-27	-13	-1	0	26	x	x
Cc1cccc(-n2c(=O)[nH]c3c(C(N)=O)nc(-c4ccccc4Cl)nc32)c1	8	7	13	0	2	x	x
CCOC(=O)c1c(C)[nH]c(C(=O)OCC(=O)Nc2sccc2C(N)=O)c1C	-46	13	51	48	56*	59*	66*
COc1ccc(S(=O)(=O)Cc2ccc(C(=O)N3CCN(c4cc(C)ccc4C)CC3)o2)cc1	2	4	14	0	15	x	x
O=C(CN1C(=O)c2ccccc2S1(=O)=O)Nc1ncc(Cl)cc1Cl	25	14	48	2	84*	70*	64*
C[C@@]12C(=O)Nc3cc(Cl)ccc3C(=O)N1[C@H]1c3cc(Cl)ccc3OC[C@@H]1[C@@H]2c1ccccc1	6	2	4	-3	61*	26	x
CCCCN(C(=O)CCC(=O)Nc1cc(C)on1)C(C(=O)NC1CCCC1)c1cccc(OC)c1 (centres undefined)	-26	-6	0	3	12	x	x
CC(C)N1CCc2c(sc(NC(=O)c3ccc(S(=O)(=O)N4CCc5ccccc54)cc3)c2C(N)=O)C1	-32	6	10	3	100*	30	x
COc1ccc(Cl)cc1NC(=O)CN(C)C(=O)CCCNC(=O)c1ccc(Cl)cc1	4	2	10	3	17	x	x
COc1ccc(S(=O)(=O)N2CCCOC2CNC(=O)C(=O)NCCc2ccco2)cc1C (centres undefined)	2	43	-2	0	53*	60*	61*
O=C(NC1CCCC1)c1sc(=S)n2c1[nH]c(=O)c1ccccc12	-13	-2	-39	6	57*	9	x
COc1ccc(NC(=O)Cn2nnc(C(=O)NCc3cccs3)c2N)cc1	-6	8	0	x	33	x	x
COc1ccc(-c2csc(/C(C#N)=C/Nc3ccc4c(c3)OCCO4)n2)cc1	13	21	6	14	52*	8	x
CCN1CSC(=S)N(Cc2ccc(OC)cc2)C1	8	-7	11	-6	69*	32	x
O=CC1=C(c2ccccc2)Oc2ccccc2O1	-33	10	-18	52	57*	8	x
Cc1cc(C(=O)COC(=O)c2ccc3c(c2)OCO3)c(C)n1Cc1cccs1	-9	-4	19	-3	-11	x	x
CCCCn1c(CCl)nc2cc(S(=O)(=O)N3CCOCC3)ccc21	13	10	-1	-2	88*	53*	30
C[C@H]1CN(S(=O)C(C)(C)C)[C@@H](CCO)/C1=C\c1ccccc1 (some centres undefined)	x	x	1	x	x	x	x
SMILES	697 NFkB inh	Jurkat NFkB inh	Gli-Sufu block	Beta apoptosis	Mdm2 MdmX PPI	Mdm2 MdmX conf	FLuc counter
Cn1c(=O)n(C)c2cc(NC(=O)CCl)ccc21	9	4	24	-21	69*	67*	46*
COc1ccc(-c2csc(NC(C)c3nc4cc(Cl)c(Cl)cc4n3CCCO)n2)cc1 (centres undefined)	-3	13	24	32	59*	30	x
C[C@H](NC(=O)c1[nH]cnc1C(=O)Nc1ccc(Cl)cc1)C(=O)OC(C)(C)C	-22	-5	8	1	50*	30	x
O=C(Cc1cn2ccsc2n1)Nc1nc2c(s1)CCCC2	-1	-7	9	10	-23	x	x
Cc1ccc(Cc2cnc(NC(=O)CN3CCOCC3)s2)cc1Cl	-28	-9	-2	0	2	x	x
COc1ccc(Cn2c(CCC(=O)Nc3ccccc3OC)nc3cccnc32)cc1	-3	15	-6	3	15	x	x
N#C/C(=C/c1cn(-c2ccccc2)nc1-c1cccc(OCc2ccccc2)c1)C(=O)NCCCn1ccnc1	-3	-8	1	4	28	x	x
CSc1ccc(CN(C)C(=O)c2cccc(S(=O)(=O)N3CCN(Cc4ccccc4)CC3)c2)cc1	-18	5	45	55	12	x	x
COc1ccc(C(=O)Oc2cc(C)[nH]c(=O)c2[N+](=O)[O-])c(OC)c1	2	11	-7	7	27	x	x
COc1cc(/C(C)=N/NC(=S)NC(C)C)cc(OC)c1OC	2	5	15	1	38	x	x
NC(=O)c1nc(-c2ccco2)nc2c1[nH]c(=O)n2-c1ccc(Cl)c(Cl)c1	2	2	-1	30	75*	14	x
CCc1ccc(CNC(=O)C2CCN(S(=O)(=O)N3CCC(C)CC3)CC2)cc1	-2	-2	-5	-1	-2	x	x
COc1cc2c(cc1OC)C(Cc1ccc(O)c(Oc3ccc(C[C@H]4c5cc(OC)c(OC)cc5CCN4C)cc3)c1)N(C)CC2 (some centres undefined)	-14	-7	x	-7	72*	29	x
Cc1ccc(Nc2c(-c3ccccn3)nc3ccc(C)cn23)cc1	-15	-5	19	97*	74*	90*	52*
O=C(NCCc1ccc(Cl)cc1)C1CCC(CNc2nc(=S)[nH]c3ccccc23)CC1 (centres undefined)	-27	0	24	60	67*	35	61*
Nc1nc(N)c2c(ccc3nccc32)[nH]1	4	-4	30	11	51*	38	x

Assay outcomes (PubChem)
